The text below walks through data of PubChem BioAssay AID2314 (National Center for Advancing Translational Sciences (NCATS), 2010).

The campaign covered roughly 300,000 compounds. About 37,000 (12%) were called active. Rule as the data show it: active = max response mostly above about 13% (no sharp cut-off); inactive = mostly below about 14%. What follows is part of a selection rich in actives, with near analogues and random picks from the rest.

The assay is described as follows: Cycloheximide Counterscreen for Small Molecule Inhibitors of Shiga Toxin. Also: read at 38.3 µM for the half of the compounds with a filed dose; 0% is about no effect. Particulars: cell reporter, cycloheximide protein synthesis inhibition counterscreen; stronger effect = higher value. For orientation: The purpose of a counterscreen is to sort out artefacts and off-target activity.
As for `COc1ccc(Cl)cc1NC(=O)[C@@H]1CCCN1C(=O)c1cccs1`, the max response was 4.64% (inactive).

For the molecule `CCCCn1c(=O)c(CCC(=O)OCC(=O)Nc2ccc(C)c(Cl)c2)nc2ccccc21`, the max response was -1.67% (inactive).

`Cn1c(=O)n(C)c2cc(C(=O)Nc3ccc(Br)cc3)ccc21`: the max response is 5.85% (inactive). In the case of `CCCCCOC(=O)NCCOC(=O)Nc1ccc(C(=O)OCC)cc1`, the max response is -1.37% (inactive). As for `COc1ccc(NC(=O)CCCC2CCCCC2)c(OC)c1`, the max response is 31.1% (active). Consider `COCCn1c(-c2ccc(OC)c(OC)c2)nc2ccccc21`, for which the max response was 18.4% (active). Next, `O=C(CSc1ncccn1)N1CCCC1`: -5.34% (inactive). Regarding `Cc1cc(C)cc(NC(=O)CSCc2cnn(-c3ccccc3)c2-n2cccc2)c1`, the max response is 16.3% (inactive). Next, `O=C(Nc1ccc(C(=O)NCc2ccccc2Cl)cc1)C1=CSCCO1`: 31.9% (active). Consider `COc1cccc(-c2nc(CS(=O)CC(=O)NCc3ccc(F)cc3)c(C)o2)c1` (configuration not stated), for which the max response was -2.32% (inactive).

For `O=c1c2ccccc2nc2n1C(CSCc1ccccc1)CS2` (configuration not stated), the max response is -1.46% (inactive). For the molecule `CSc1ccc(S(=O)(=O)N2CCC(C(=O)NCc3ccncc3)CC2)cc1`, the max response is -2.48% (inactive). Next, `Cc1ccc(-c2nn(-c3ccccc3)cc2/C=N/NC(=O)c2ccc3c(c2)OCO3)cc1`: 16.9% (active). As for `Cc1c(Cl)cccc1NC(=S)NCc1ccc2c(c1)OCO2`, the max response was -1.28% (inactive). Next, `O.O.O.O=S(=O)([O-])OC[C@H]1O[C@@H](O[C@]2(COS(=O)(=O)[O-])O[C@H](OS(=O)(=O)[O-])[C@@H](OS(=O)(=O)[O-])[C@@H]2OS(=O)(=O)[O-])[C@H](OS(=O)(=O)[O-])[C@@H](OS(=O)(=O)[O-])[C@@H]1OS(=O)(=O)[O-].[Al]`: -3.55% (inactive); `O=C(c1ccco1)N1CCN(C(=O)c2ccc(COc3ccc(F)cc3)o2)CC1`: -1.31% (inactive); `C=CCNC(=S)N/N=C/c1ccc(OCc2ccccc2)cc1`: -1.7% (inactive).

As to `Cc1ccc(NC(=S)N/N=C2/CCCc3c(C)cc(C)cc32)cc1`, the max response is -1.84% (inactive). With `Cc1ccc(OCC(=O)Nc2ccc(C(=O)O)cc2NC(=O)COc2ccc(C)c(C)c2)cc1C`, the max response is 7.55% (inactive). As for `CCn1c2ccccc2c2cc(NC(=O)Nc3ccc([N+](=O)[O-])cc3C)ccc21`, the figure is 1.99% (inactive). Take `CSCC[C@H](NC(=O)OC(C)(C)C)C(=O)N/N=C/c1cc2ccc(C)cc2nc1Cl`: the max response is -2.35% (inactive).

In the case of `CN(CC(=O)Nc1ccccc1C(F)(F)F)C(=O)Cc1ccccc1F`, the max response was -1.32% (inactive). Next, `O=C(NC(=S)NC1CCS(=O)(=O)C1)c1cccc([N+](=O)[O-])c1` (configuration not stated): -1.9% (inactive). Turning to `O=C(CN1CCOCC1)N1CCCc2c1c(=O)oc1ccc(OCc3ccccc3)cc21`, the max response was -7.12% (inactive). As for `CCOC(=O)N1CCN(C(=O)C(=O)Nc2sc3c(c2C#N)CC(C)(C)OC3)CC1`, the max response was -4.16% (inactive). As for `CCOc1cc(/C=N/Nc2cc(C)nc3ccc(C)cc23)ccc1O`, the max response is 17.3% (active). Take `COc1ccccc1CNS(=O)(=O)c1ccc(C)cc1`: the max response was 7.14% (inactive).

Regarding `CSCc1ccc(C(=O)Nc2cc(C)cc(C)c2)cc1`, the max response was 41.7% (active).

As for `CC(C)C(NS(=O)(=O)c1cccs1)C(=O)Nc1nc(C(C)(C)C)cs1` (configuration not stated), the max response is -2.46% (inactive). As for `COc1ccc(NC(=O)CCS(=O)(=O)c2cc3c(cc2Cl)NC(=O)CO3)cc1OC`, the figure is -10.6% (inactive).

Regarding `CC(=O)c1ccc(N2CCN(CC(O)c3ccccc3)CC2)cc1` (configuration not stated), the max response was 5.47% (inactive). As to `CC(C)(C)NS(=O)(=O)c1ccc(NC(=O)C2CCCO2)cc1` (configuration not stated), the max response was -3.65% (inactive). On to `Cc1ccc2nc(N3C(=O)C(O)=C(C(=O)c4ccco4)C3c3cccc(O)c3)sc2c1` (configuration not stated), for which the max response is 23.5% (active). On to `N/C(=N\S(=O)(=O)c1cc(C(F)(F)F)cc(C(F)(F)F)c1)c1cccs1`, for which the max response was 0.609% (inactive). In the case of `COC(=O)N/N=C/c1ccc(-c2ccc(Cl)c(Cl)c2)o1`, the max response is 51.5% (active). As for `COc1ccc(-n2cc(CNC3CCOCC3)c(-c3cccc(F)c3)n2)cc1`, the max response is 1.41% (inactive). Regarding `COc1ccc(S(=O)(=O)Nc2ccc3oc(C)c(C(C)=O)c3c2)cc1`, the max response was -0.324% (inactive). Next, `C=CS(=O)c1sc(Cl)c(N2CCOCC2)c1[N+](=O)[O-]` (configuration not stated): -4.64% (inactive). Take `COc1ccc(OC)c(NC(=O)c2ccc3c(c2)C(=O)N(c2ccc(OC(C)=O)cc2)C3=O)c1`: the max response was 2.74% (inactive). For `Cc1ccc(C(=O)NN(CCC#N)C2=NS(=O)(=O)c3ccccc32)cc1`, the max response was 0.601% (inactive).

Consider `COC(=O)Cn1cc(/C=C/[N+](=O)[O-])c2ccccc21`, for which the max response is 0.349% (inactive). Take `CCOC(=O)C1CCN(Cc2nnc(-c3cccc(Br)c3)o2)CC1`: the max response is -0.93% (inactive).

Take `COCc1c(N)c(C)nc(Cl)c1C#N`: the max response was 14% (active). In the case of `CCOC(=O)C1=C(c2ccccc2)NC(=S)NC1c1ccc(Cl)cc1` (configuration not stated), the max response is 1.29% (inactive). Regarding `O=C(COc1ccccc1)Nc1ccc(N2CCN(C(=O)c3cccs3)CC2)cc1`, the max response is -1.71% (inactive). Next, `CCC(C)(C)n1nnnc1CN1CCN(c2nc3ccc(C)cc3cc2C#N)CC1`: -1.82% (inactive).

In the case of `Cc1ccc(C(=O)OCc2nc(N)nc(Nc3ccccc3C)n2)cc1`, the max response is -0.878% (inactive). As for `O=c1oc2ccccc2c(NC2CCCCC2)c1NS(=O)(=O)c1ccc(Cl)cc1`, the figure is -6.15% (inactive); as for `CCOC(=O)CC1COCCN1C(=O)c1cc(COc2ccc(F)c(F)c2)on1` (configuration not stated), 38.7% (active); as for `COc1ccc(OCc2cc(C(=O)N3CCCC3)no2)c2ccccc12`, 65.1% (active). As for `Cc1cc(N2C(=O)C(O)=C(C(=O)c3ccc(C)o3)C2c2ccc(OCc3ccccc3)cc2)no1` (configuration not stated), the max response is -0.599% (inactive). On to `CN(C)c1cc(-c2ccc(F)cc2)oc(=O)c1Cl`, for which the max response is 2.21% (inactive).

Consider `O=C(c1ccncc1)c1ccc([N+](=O)[O-])cc1`, for which the max response was -4.87% (inactive). Take `CCN(c1cccc(C)c1)S(=O)(=O)c1ccc(-c2coc(C)n2)cc1`: the max response is -4.01% (inactive). On to `O=C(Nc1ccncc1)c1cc2ccccc2o1`, for which the max response was 22.3% (active). For `CC(=O)OC(C(=O)NC1CCCCC1)c1ccccc1` (configuration not stated), the max response was -1.59% (inactive). Regarding `CN1CC(c2ccccc2)C2(COc3ccccc3C2=O)C12C(=O)Nc1ccccc12` (configuration not stated), the max response was -3.96% (inactive).

With `Cc1oc2cc3oc(=O)ccc3cc2c1C`, the max response was 25.5% (active). Consider `O=C(Nc1cccc(-c2nc3ccccc3[nH]2)c1)c1ccc(C(=O)Nc2cccc(-c3nc4ccccc4[nH]3)c2)cc1`, for which the max response was 48.3% (active). On to `Cc1cc(C)cc(N(CC(=O)NCCSCc2ccco2)S(C)(=O)=O)c1`, for which the max response is -3.57% (inactive). As for `O=C(NC(Cc1ccccc1)C(=O)O)/C(=C\c1ccccc1)NC(=O)c1ccco1` (configuration not stated), the max response is -3.05% (inactive). Next, `COc1ccc(NC(=O)c2cc(-c3cc(OC)c(OC)c(OC)c3)nc3ccccc23)c(OC)c1`: -6.98% (inactive).
